Data: PubChem BioAssay (Tox21)
Values without a mark were called inactive. Records with an inconclusive call do not appear. The source made the active and inactive calls. Unless noted, the call rests on the fitted dose curve.

Biological target: Thyrotropin-releasing hormone receptor (Homo sapiens) (UniProt P34981)
Assay: qHTS assay to identify small molecule antagonists of the thyrotropin-releasing hormone receptor (TRHR) signaling pathway (AID 1346877; active means well fitted inhibition curve with a large enough effect in the repeat runs, not every such curve was filed as active)
Conditions: TRHR-HEK293, TRH-induced calcium fluorescence, antagonist mode; series mostly up to 51.3 µM; activity, negative = inhibition: at the top concentration
Summary of the method: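 Calcium signal in dye-loaded TRHR/HEK293 cells; compounds added 5 min before TRH (1 nM final); fluorescence monitored 3 min at 1 s steps.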
On the % scale 0 is the no-effect control and ±100 the full control effect.

Chain of Thyrotropin-releasing hormone receptor (Homo sapiens) (P34981 whole entry, looked up): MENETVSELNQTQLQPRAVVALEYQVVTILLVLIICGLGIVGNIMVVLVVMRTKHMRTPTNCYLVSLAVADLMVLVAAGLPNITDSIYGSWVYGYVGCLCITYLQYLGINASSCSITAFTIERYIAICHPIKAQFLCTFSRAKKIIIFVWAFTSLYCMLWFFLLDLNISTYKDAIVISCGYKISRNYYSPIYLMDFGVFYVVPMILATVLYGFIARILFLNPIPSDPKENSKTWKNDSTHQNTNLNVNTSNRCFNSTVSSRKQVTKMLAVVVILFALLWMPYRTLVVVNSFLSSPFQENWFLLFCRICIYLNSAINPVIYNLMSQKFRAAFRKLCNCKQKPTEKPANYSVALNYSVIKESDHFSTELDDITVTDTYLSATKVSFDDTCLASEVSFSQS

Row | SMILES | activity, negative = inhibition
1 | CN1CCN(C2=Nc3cc(F)ccc3Cc3ccccc32)CC1 | 1.03% [at 23.6 µM]
2 | OCc1ccccc1O | -11.7% [at 23.6 µM]
3 | CC1(O)CSC(C)(O)CS1 (stereo not given) | -10.8%
4 | O=C(O)[C@@H](O)[C@H](O)[C@H](O)[C@@H](O)C(=O)O | 1.42% [at 23.6 µM]
5 | CC(=O)OC(C)OC(C)=O | 0.552%
6 | CCC/C=C/CO | 4.59%
7 | C/C(=N\O)[C@@H](C)NCC(C)(C)CN[C@H](C)/C(C)=N/O | -5.78% [at 23.6 µM]
8 | COc1cc2c(cc1N)oc1ccccc12 | 2.62%
9 | O=C1CCCCCCCCCCC(=O)OCCO1 | -4.72%
10 | CC(CNC1CCCCC1)OC(=O)c1ccccc1 (stereo not given) | 1.9% [at 23.6 µM]
11 | Cc1onc(-c2ccccc2)c1C(=O)Cl | -0.368% [at 23.6 µM]
12 | C=CCCC=C | 4.05%
13 | CCOC(=O)NCCC[Si](OCC)(OCC)OCC | 1.03%
14 | OCc1c2ccccc2cc2ccccc12 | -0.319%
15 | O=C(C(Cl)Cl)N1CCOC12CCCCC2 | 0.427%
16 | CN1CCN(c2c(F)cc3c(=O)c(C(=O)O)cn(CCF)c3c2F)CC1 | 1.54% [at 23.6 µM]
17 | NCCCN1CCN(CCCN)CC1 | -2.02%
18 | COC(=O)c1ccc(OC)cc1 | 4.41%
19 | NC(=O)NS(=O)(=O)c1ccc(Cl)cc1 | -1.96% [at 23.6 µM]
20 | CCN(CCCc1ccccc1)CCCc1ccccc1 | -4.67% [at 23.6 µM]
21 | C=C(C)C(=O)OCCOP(=O)(O)O | 3.22%
22 | C[C@]12C(=O)OC(=O)[C@H]1[C@H]1C=C[C@@H]2C1 | 1.74%
23 | Cc1ccc([N+](=O)[O-])c(N)c1 | -0.363%
24 | CC(C)NC[C@@H](O)COc1cccc2ccccc12 | 7.58% [at 23.6 µM]
25 | CCOC(=O)C1CC(=O)C(=C(O)C2CC2)C(=O)C1 (stereo not given) | -15.5%
26 | FC(F)(F)C(Cl)(Cl)Cl | 0.761%
27 | COc1ccc(S(=O)(=O)Nc2nnc(CC(C)C)s2)cc1 | -5.27% [at 23.6 µM]
28 | Cc1ccc([N+](=O)[O-])cc1Cl | 4.38%
29 | CCCCc1ccc2nc(NC(=O)OC)[nH]c2c1 | -1.27% [at 23.6 µM]
30 | Cc1cc(NS(=O)(=O)c2ccc(N)cc2)nc(C)n1 | 1.12% [at 23.6 µM]

Biological target: Thyrotropin-releasing hormone receptor (Homo sapiens) (UniProt P34981)
Assay: qHTS assay to identify small molecule agonists of the thyrotropin-releasing hormone receptor (TRHR) signaling pathway (AID 1346891);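 further: HEK293 cells expressing TRHR with calcium dye readout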
Conditions: TRHR-HEK293 calcium fluorescence, agonist mode; series mostly up to 57.6 µM; activation: at the top concentration
Summary of the method: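 Kinetic fluorescence (3 min, 1 s intervals) reported intracellular calcium after compound transfer onto TRHR-Hek293 cells pre-loaded with dye for 2 h at 37 °C.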

Row | SMILES | activation
31 | CN1CCN(C2=Nc3cc(F)ccc3Cc3ccccc32)CC1 | 0.984% [at 26.5 µM]
32 | OCc1ccccc1O | 0.0077% [at 26.5 µM]
33 | CC1(O)CSC(C)(O)CS1 (stereo not given) | 0.204%
34 | O=C(O)[C@@H](O)[C@H](O)[C@H](O)[C@@H](O)C(=O)O | -0.191% [at 26.5 µM]
35 | CC(=O)OC(C)OC(C)=O | 0.0074%
36 | CCC/C=C/CO | 0.209%
37 | C/C(=N\O)[C@@H](C)NCC(C)(C)CN[C@H](C)/C(C)=N/O | -0.202% [at 26.5 µM]
38 | COc1cc2c(cc1N)oc1ccccc12 | 0.127%
39 | O=C1CCCCCCCCCCC(=O)OCCO1 | 1.27%
40 | CC(CNC1CCCCC1)OC(=O)c1ccccc1 (stereo not given) | 1.2% [at 26.5 µM]
41 | Cc1onc(-c2ccccc2)c1C(=O)Cl | 0.0179% [at 26.5 µM]
42 | C=CCCC=C | 0.086%
43 | CCOC(=O)NCCC[Si](OCC)(OCC)OCC | -0.308%
44 | OCc1c2ccccc2cc2ccccc12 | 0.0271%
45 | O=C(C(Cl)Cl)N1CCOC12CCCCC2 | -0.662%
46 | CN1CCN(c2c(F)cc3c(=O)c(C(=O)O)cn(CCF)c3c2F)CC1 | 0.356% [at 26.5 µM]
47 | NCCCN1CCN(CCCN)CC1 | -0.42%
48 | COC(=O)c1ccc(OC)cc1 | -0.339%
49 | NC(=O)NS(=O)(=O)c1ccc(Cl)cc1 | -0.236% [at 26.5 µM]
50 | CCN(CCCc1ccccc1)CCCc1ccccc1 | -0.0052% [at 26.5 µM]
51 | C=C(C)C(=O)OCCOP(=O)(O)O | -0.354%
52 | C[C@]12C(=O)OC(=O)[C@H]1[C@H]1C=C[C@@H]2C1 | 0.0076%
53 | Cc1ccc([N+](=O)[O-])c(N)c1 | 0.322%
54 | CC(C)NC[C@@H](O)COc1cccc2ccccc12 | -0.294% [at 26.5 µM]
55 | CCOC(=O)C1CC(=O)C(=C(O)C2CC2)C(=O)C1 (stereo not given) | -0.381%
56 | FC(F)(F)C(Cl)(Cl)Cl | 0.379%
57 | COc1ccc(S(=O)(=O)Nc2nnc(CC(C)C)s2)cc1 | -1.3% [at 26.5 µM]
58 | Cc1ccc([N+](=O)[O-])cc1Cl | 0.0261%
59 | CCCCc1ccc2nc(NC(=O)OC)[nH]c2c1 | -0.0031% [at 26.5 µM]
60 | Cc1cc(NS(=O)(=O)c2ccc(N)cc2)nc(C)n1 | 0.367% [at 26.5 µM]

System: not listed separately
Assay: Human pregnane X receptor (PXR) small molecule agonists, qHTS cell viability counter screen (AID 1346977; active means well fitted cell-killing curve with a large enough effect in the repeat runs; further: nearly all actives have a fitted effect of over 50% in size; further: potency means the concentration at half of the fitted maximal effect)
Conditions: PXR-Luc HepG2 viability, CellTiter-Fluor, 24 h; series mostly up to 92.4 µM; activity change, negative = cytotoxicity: at the top concentration
Summary of the method: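 HepG2 cells stably carrying the PXR-Luc reporter are cultured with 5% charcoal-stripped FBS and treated with compounds for 24hr. CellTiter-Fluor is added at 23hr and fluorescence is read after 1hr.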

Row | SMILES | activity change, negative = cytotoxicity | Potency
61 | NC(=O)Cc1cccc(C(=O)c2ccccc2)c1N | 0.418% [at 42.5 µM] | –
62 | CCc1cc(Cl)c(OC)c(C(=O)NC[C@@H]2CCCN2CC)c1O | -12% [at 42.5 µM] | –
63 | OCc1ccccc1O | 0.403% [at 42.5 µM] | –
64 | CC1(O)CSC(C)(O)CS1 (stereo not given) | 8.6% | –
65 | O=C(O)[C@@H](O)[C@H](O)[C@H](O)[C@@H](O)C(=O)O | 8.53% [at 42.5 µM] | –
66 | O=C1CCCCCCCCCCC(=O)OCCO1 | -1.33% | –
67 | CC(CNC1CCCCC1)OC(=O)c1ccccc1 (stereo not given) | 1.49% [at 42.5 µM] | –
68 | Cc1onc(-c2ccccc2)c1C(=O)Cl | 10.6% [at 42.5 µM] | –
69 | C=CCCC=C | -0.0192% | –
70 | CCOC(=O)NCCC[Si](OCC)(OCC)OCC | 1.49% | –
71 | OCc1c2ccccc2cc2ccccc12 | -18.5% | –
72 | O=C(C(Cl)Cl)N1CCOC12CCCCC2 | – | 61.1 µM (active)
73 | Cn1cnc2c(F)c(Nc3ccc(Br)cc3Cl)c(C(=O)NOCCO)cc21 | -9.85% [at 42.5 µM] | –
74 | CCc1nnc(NS(=O)(=O)c2ccc(N)cc2)s1 | 17.3% [at 42.5 µM] | –
75 | CN1CCN(c2c(F)cc3c(=O)c(C(=O)O)cn(CCF)c3c2F)CC1 | 2.66% [at 42.5 µM] | –
76 | NCCCN1CCN(CCCN)CC1 | 5.58% | –
77 | CC(C)=CCC[C@](C)(O)[C@@H]1CC=C(C)CC1 | -5.16% | –
78 | C=C(C)C(=O)OCCOP(=O)(O)O | -0.806% | –
79 | C[C@]12C(=O)OC(=O)[C@H]1[C@H]1C=C[C@@H]2C1 | -0.151% | –
80 | CC(C)NC[C@@H](O)COc1cccc2ccccc12 | -24.8% [at 42.5 µM] | –
81 | CCOC(=O)C1CC(=O)C(=C(O)C2CC2)C(=O)C1 (stereo not given) | 8.15% | –
82 | FC(F)(F)C(Cl)(Cl)Cl | 0.617% | –
83 | COc1ccc(S(=O)(=O)Nc2nnc(CC(C)C)s2)cc1 | 0.791% [at 42.5 µM] | –
84 | CCCCc1ccc2nc(NC(=O)OC)[nH]c2c1 | -8.24% [at 42.5 µM] | –
85 | Cc1cc(NS(=O)(=O)c2ccc(N)cc2)nc(C)n1 | 11.2% [at 42.5 µM] | –
